Values joined by “and” are separate entries in the source; they are usually repeats but may differ in a detail not shown here. Identical values can stand only once. Results filed as inconclusive are left out. Some structures have more than one record in an assay (separate samples or runs), and their calls can disagree. Active and inactive are the calls of the source. Calls follow the shape of the dose curve; as a rule, active = well fitted curve in the direction sought with a large enough effect; inconclusive = small, poorly fitted or top-dose-only effect, or another doubt; inactive = no such curve, though single readings can be large; an effect the other way counts as inactive or inconclusive.
Assays:
[1] = qHTS Screen of the MIPE 4.0 Collection Against Ewings Sarcoma (RDES) (AID 1259252); also: nearly all actives have a fitted effect of over 35% in size; also: potency is read from the fitted curve at half-maximal effect
Procedure, shortened: (§1)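 Log-phase cells in RPMI with 5% FBS attached for 4 h, then received compounds as a titration for 48 h at 37C, 5% CO2. Viability was read by CellTiter-Glo luminescence and normalized to DMSO and no-cell wells.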

[2] = qHTS Screen of the MIPE 4.0 Collection Against Ewings Sarcoma (TC71) (AID 1259253); also: nearly all actives have a fitted effect of over 40% in size; also: potency is read from the fitted curve at half-maximal effect
Procedure, shortened: as §1

[3] = qHTS Screen of the MIPE 4.0 Collection Against Ewings Sarcoma (TC32) (AID 1259256); also: nearly all actives have a fitted effect of over 45% in size; also: potency is read from the fitted curve at half-maximal effect
Procedure, shortened: as §1

[4] = P-glycoprotein substrates identified in KB-8-5-11 adenocarcinoma cell line, qHTS therapeutic library screen (AID 1346987); also: nearly all actives have a fitted effect of over 65% in size; also: potency is read from the fitted curve at half-maximal effect
Procedure, shortened: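 KB-8-5-11: colchicine-selected sub-line of KB-3-1 over-expressing P-gp; assay medium lacked colchicine. 72 h drug exposure at 37 degree C, CellTiter-Glo.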

[5] = Identifying Small Molecule Inhibitors of Pancreatic Cancer Stem Cells (SN12C, Spheroid) (AID 1259360); details: Potency: SN12C spheroid viability; also: potency is read from the fitted curve at half-maximal effect
Procedure, shortened: (§2)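 Pre-formed 14-day tumor spheroids or adherent cells dosed and incubated 48 h, 37C, 5% CO2. Viability assessed by CellTiter-Glo.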

[6] = Identifying Small Molecule Inhibitors of Pancreatic Cancer Stem Cells (A278, Adherent) (AID 1259361); also: nearly all actives have a fitted effect of over 35% in size
Procedure, shortened: (§3)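 Spheroids grown 14 days in stem cell media on hydrogel-coated nonadherent plates; 2D lines seeded directly. Compounds added after 4 h attachment, 48 h at 37C, 5% CO2; CellTiter-Glo luminescence normalized to DMSO (no inhibition) and no-cell wells (full inhibition).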

[7] = P-glycoprotein substrates identified in KB-3-1 adenocarcinoma cell line, qHTS therapeutic library screen (AID 1346986); also: nearly all actives have a fitted effect of over 60% in size;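 also: potency is read from the fitted curve at half-maximal effect; potency is for cytotoxicity meaning loss of cell viability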
Procedure, shortened: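 Compounds were tested in dose-response against KB-3-1 and KB-8-5-11 cells at 37 degree C for 72 h, and viability was measured by luminescence. AC50 values came from curve fitting with class-based activity calls.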

[8] = NS1 protein of Zika virus - qHTS assay to identify small molecule inhibitors in human HEK 293 cells (AID 1347053); also: nearly all actives have a fitted effect of over 55% in size; also: potency is read from the fitted curve at half-maximal effect
Procedure, shortened: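 Following 20 h seeding, HEK 293 cells took compound, then 1 h later ZIKV MR766 (MOI = 0.5). Incubation ran 24 h at 37 C before TR-FRET detection of NS1; a drop in signal indicates inhibition.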

[9] = Identifying Small Molecule Inhibitors of Pancreatic Cancer Stem Cells (A2780, Spheroid) (AID 1259357); details: Potency: A2780 spheroid viability; also: potency is read from the fitted curve at half-maximal effect;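 also: spheroids pre-formed over 14 days in stem cell medium on hydrogel; compound exposure lasted 48 h before the ATP luminescence read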
Procedure, shortened: as §2

[10] = Identifying Small Molecule Inhibitors of Pancreatic Cancer Stem Cells (Panc1, Adherent) (AID 1259362); details: Potency: viability; also: potency is read from the fitted curve at half-maximal effect
Procedure, shortened: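 Luminescent ATP readout (CellTiter-Glo) quantifies surviving cells after a 48 h drug incubation. Normalization uses DMSO wells as no inhibition and media-only wells as full inhibition; bortezomib served as positive control.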

[11] = qHTS Screen of the MIPE 4.0 Collection Against Ewings Sarcoma (EW8) (AID 1259255); also: nearly all actives have a fitted effect of over 35% in size; also: potency is read from the fitted curve at half-maximal effect
Procedure, shortened: as §1

[12] = qHTS assay to identify small molecule inhibitors of chordoma cells - UCH-2 (AID 1259356); also: series mostly up to about 46 µM
[13] = Identifying Small Molecule Inhibitors of Pancreatic Cancer Stem Cells (SN12C, Adherent) (AID 1259358);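 also: cell survival measured after 48 h of compound exposure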; also: potency is read from the fitted curve at half-maximal effect
Procedure, shortened: as §3

CC(C)CC(=O)Nc1n[nH]c2c1CN(C(=O)C1CCN(C)CC1)C2(C)C
active: Potency [1] 0.296 µM | Potency [2] 0.743 µM | Potency [3] 0.833 µM
inactive: Potency [4]

CN1CCC(CNc2ccc3ncc(-c4cccc(OC(F)(F)F)c4)n3n2)CC1
active: Potency [1] 16.6 µM | Potency [2] 16.6 µM | Potency [3] 13.2 µM | Potency [5] 23.5 µM | IC50 (viability decrease) [6] 18.7 µM | Potency [7] 20.6 µM | Potency [4] 13.2 µM and 18.4 µM | Potency [8] 16.6 µM

CC1(O)CC(c2nc(-c3ccc4ccc(-c5ccccc5)nc4c3)c3c(N)nccn23)C1 (stereo unspecified)
active: Potency [1] 20.9 µM | Potency [2] 5.9 µM | Potency [3] 0.0743 µM | Potency [7] 6.51 µM

COCCn1c2c([n+](Cc3cnccn3)c1C)C(=O)c1ccccc1C2=O
inactive: Potency [10]
active: Potency [1] 0.0021 µM | Potency [2] 0.0166 µM | Potency [3] 0.0053 µM | Potency [9] 0.0132 µM | Potency [5] 0.105 µM | IC50 (viability decrease) [6] 0.0066 µM | Potency [8] 0.0372 µM

CCOc1ccccc1OCCNC(C)Cc1ccc(OC)c(S(N)(=O)=O)c1 (stereo unspecified)
inactive: Potency [1] | Potency [2] | Potency [3] | Potency [7] | Potency [8]

CC[C@H]1CN2CCc3cc(OC)c(OC)cc3[C@H]2C[C@@H]1C[C@@H]1NCCc2cc(OC)c(OC)cc21
active: Potency [2] 0.059 µM | Potency [11] 0.0662 µM | Potency [3] 0.0743 µM | Potency [4] 1.18 µM | Potency [8] 0.118 µM
inactive: outcome [12]

COc1cccc2nc(-c3cccs3)nc(NN3C(=O)C=C(C)C3=O)c12
active: Potency [2] 0.743 µM | Potency [11] 0.469 µM | Potency [3] 1.87 µM | Potency [9] 0.662 µM | Potency [5] 20.9 µM | IC50 (viability decrease) [6] 0.469 µM | Potency [10] 16.6 µM | Potency [8] 3.72 µM

COc1cc(Nc2ncc(F)c(Nc3ccc4c(n3)N(COP(=O)(O)O)C(=O)C(C)(C)O4)n2)cc(OC)c1OC
active: Potency [1] 11.8 µM | Potency [2] 16.6 µM | Potency [3] 3.32 µM | Potency [4] 1.66 µM and 2.31 µM and 13 µM
inactive: Potency [8]

Cc1cnc(Nc2ccc(F)cc2Cl)nc1-c1c[nH]c(C(=O)N[C@H](CO)c2cccc(Cl)c2)c1
active: Potency [1] 20.9 µM | Potency [2] 18.7 µM | Potency [3] 23.5 µM | Potency [13] 13.2 µM | Potency [5] 23.5 µM | IC50 (viability decrease) [6] 11.8 µM | Potency [10] 18.7 µM | Potency [4] 23.5 µM

NC(=O)c1cccc2cn(-c3ccc([C@@H]4CCCNC4)cc3)nc12
inactive: Potency [4]
active: Potency [1] 1.87 µM | Potency [2] 3.72 µM | Potency [3] 2.35 µM | Potency [8] 11.8 µM

CC1(C)OC2=C(C(=O)c3ccccc3C2=O)[C@H](NCc2ccccc2)[C@H]1O
active: Potency [1] 2.64 µM | Potency [2] 2.64 µM | Potency [3] 3.32 µM | Potency [9] 14.8 µM | Potency [13] 26.4 µM | Potency [5] 23.5 µM | Potency [10] 3.32 µM | Potency [4] 9.35 µM

CCn1cc(-c2ccnc3[nH]c(-c4cccc(CN(C)C)c4)cc23)c(-c2ccc(NC(=O)N(C)C)cc2)n1
active: Potency [1] 7.43 µM | Potency [2] 3.72 µM | Potency [3] 0.0469 µM

N#CCNC(=O)c1ccc(-c2ccnc(Nc3ccc(N4CCOCC4)cc3)n2)cc1
active: Potency [1] 11.8 µM | Potency [2] 4.69 µM | Potency [3] 16.6 µM | Potency [9] 20.9 µM | IC50 (viability decrease) [6] 13.2 µM | Potency [7] 3.66 µM | Potency [4] 8.33 µM and 5.8 µM

CC(=O)OCC(=O)[C@@]1(O)[C@H](C)C[C@H]2[C@@H]3C=C(C)C4=Cc5c(cnn5-c5ccccc5)C[C@]4(C)[C@@H]3[C@@H](O)C[C@@]21C
active: Potency [1] 6.62 µM | Potency [2] 6.62 µM | Potency [3] 5.9 µM | Potency [5] 20.9 µM | IC50 (viability decrease) [6] 13.2 µM | Potency [8] 11.8 µM
inactive: Potency [9] | Potency [13] | Potency [7] | Potency [4]

O=C(C=Cc1cccnc1)NCCCCC1CCN(C(=O)c2ccccc2)CC1
active: Potency [1] 0.0042 µM | Potency [2] 0.0042 µM | Potency [3] 0.0042 µM | Potency [5] 0.0021 µM | Potency [4] 0.0166 µM
inactive: Potency [9] | IC50 (viability decrease) [6] | Potency [10] | Potency [8]

O=C(O)c1ccc2c(c1)nc(Nc1cccc(Cl)c1)c1ccncc12
inactive and 14.6 µM (active): Potency [4]
active: Potency [1] 4.18 µM | Potency [2] 4.69 µM | Potency [3] 5.9 µM | IC50 (viability decrease) [6] 16.6 µM | Potency [7] 5.8 µM

CC(C)(O)CCc1ccc(OCc2cc(-c3cccc(OC(F)F)c3)c3ncccc3c2)cc1
inactive: Potency [2] | Potency [11] | Potency [3]

Cc1ccc2nc(NC(=O)CSc3nc4c(c(=O)n3-c3ccccc3)SCC4)sc2c1
inactive: Potency [4] | Potency [8]
active: Potency [1] 18.7 µM | Potency [2] 20.9 µM | Potency [3] 16.6 µM

CC(C)c1nn(-c2c(Cl)cccc2Cl)c2nc(Cc3ccc(OCCO)cc3)[nH]c(=O)c12
active: Potency [1] 0.187 µM | Potency [2] 0.132 µM | Potency [3] 0.105 µM | Potency [8] 0.166 µM
